Bioassay records as filed in PubChem BioAssay.
Most compounds without a hit are left out; they make up all but 1.8% or so of the library.
CtBP-E1A blk – qHTS Assay for Inhibitors of the CtBP/E1A Interaction; CtBP / adenovirus E1A interaction (AlphaScreen); AlphaScreen GST-E1A/His-CtBP binding, 1536-well; active compounds read low; activity change, % (concentration not given with the values); 340,000 tested, 0.49% active; AID 651724, 2012
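Steps: dispense buffer (Tris pH 8.0, NaCl 300 mM, TCEP 1 mM, BSA, Tween 20); add 5X protein mix (GST-E1A, His-CtBP, 125 nM each); pin 23 nL compound; 2 h at 37 °C, dark; add 5X beads (50 ug/mL); 1 h; read.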
PI4K2A block – qHTS for small molecular inhibitors of PI4K2A. Phosphatidylinositol 4-kinase type 2-alpha (Homo sapiens), Q9BTU6. purified PI4K2A, ADP-Glo luminescence, 1 h; active compounds read low. 420,000 tested, 0.13% active. activity change, negative = inhibition, % at 76.9 µM; in the data active means activity change below about -50%; inconclusive means mostly about -30% to -49%;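 further: -100% = wells without enzyme as full effect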
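ADP-Glo luminescence measured ADP generated by PI4K2A enzyme (4 ug/mL before mixing) with 1.2 mM PI substrate (pre-mix) and 300 microM ATP (pre-mix). Tris pH7.5 buffer with MgCl2, Triton X-100; 1 h reaction at ambient temperature.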
Six1-Eya2 inh – qHTS Assay for Inhibitors of the Six1/Eya2 Interaction | AlphaScreen GST-Six1/His-Eya2 binding, biochemical; active compounds read low | AID 651725, 2012 | 360,000 tested, 0.56% active | activity change, % (concentration not given with the values) | Homeobox protein SIX1 (Homo sapiens) + Protein phosphatase EYA2 (Homo sapiens), …
Target sequence (O00167 whole entry, looked up): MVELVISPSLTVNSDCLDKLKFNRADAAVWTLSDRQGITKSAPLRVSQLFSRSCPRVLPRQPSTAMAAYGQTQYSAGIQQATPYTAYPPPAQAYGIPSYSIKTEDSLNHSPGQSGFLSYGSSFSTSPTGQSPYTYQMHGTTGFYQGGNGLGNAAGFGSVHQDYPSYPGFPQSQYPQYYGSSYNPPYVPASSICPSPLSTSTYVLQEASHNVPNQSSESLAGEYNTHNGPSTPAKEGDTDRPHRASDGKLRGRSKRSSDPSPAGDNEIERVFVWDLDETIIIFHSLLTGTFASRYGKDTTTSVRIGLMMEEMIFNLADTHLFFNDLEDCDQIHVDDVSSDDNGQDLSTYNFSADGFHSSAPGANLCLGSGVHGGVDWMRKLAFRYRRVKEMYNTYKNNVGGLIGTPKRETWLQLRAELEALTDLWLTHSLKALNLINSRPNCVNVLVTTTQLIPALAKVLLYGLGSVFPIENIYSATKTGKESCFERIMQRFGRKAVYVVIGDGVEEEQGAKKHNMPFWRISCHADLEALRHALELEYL
Target sequence (Q15475 whole entry, looked up): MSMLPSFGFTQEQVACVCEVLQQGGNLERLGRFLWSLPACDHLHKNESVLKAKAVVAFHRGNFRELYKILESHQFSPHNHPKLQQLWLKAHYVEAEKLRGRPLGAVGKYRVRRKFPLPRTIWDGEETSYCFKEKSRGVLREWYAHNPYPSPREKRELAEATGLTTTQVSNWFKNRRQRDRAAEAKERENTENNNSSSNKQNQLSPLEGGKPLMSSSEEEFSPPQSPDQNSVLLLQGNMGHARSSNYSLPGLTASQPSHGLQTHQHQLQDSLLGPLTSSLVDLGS
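GST-Six1 + His-Eya2 (5X stock: 250/500 nM); Tris pH 8.0, 300 mM NaCl, 0.05% BSA, 0.02% Tween 20; GSH donor/Ni acceptor beads; 1 h 37 °C dark; AlphaScreen readout.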
PI5P4K alpha inh – qHTS for Inhibitors of phosphatidylinositol 5-phosphate 4-kinase (PI5P4K) | Phosphatidylinositol 5-phosphate 4-kinase type-2 alpha (Homo sapiens), P48426 | PI5P4Kalpha enzyme, ADP-Glo luminescence, 60 min; active compounds read low | max response, % | 330,000 tested, 1.2% active | AID 652105, 2013; active means max response of -50% or lower; inconclusive means between -30% and -50%; inactive means -30% or higher; further: value at the top dose of about 77 µM
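ADP-Glo luminescence end-point read after a 60 min room-temperature kinase reaction of PI5P4Kalpha plus substrate, initiated with ATP at 5 microM final. Buffer: 0.038 M HEPES pH 7.4, EGTA, 0.1% CHAPS, 5% DMSO.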
Akt phos inh – HTS Assay for Inhibitors of Akt Phophorylation: Primary Screen | Neuro2A IGF-stimulated pAkt S473 HTRF, 20 min; active compounds read low | activity change, % for hits at 50 µM | 360,000 tested, 0.32% active; in the data active means activity change below about -80%; inconclusive means mostly about -51% to -80%
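Single-point screen (50 µM final compound) in Neuro2A cells stimulated 20 min with 6 nM IGF at 37 deg C. After lysis, Ser473-phosphorylated Akt read by HTRF (ex 330 nm, em 615/665 nm) as the 665/615 ratio.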
ADP-Glo interf – qHTS for Inhibitors of PI5P4K: ADP-Glo counter assay. Potency, µM (titrated, usually from 76.9 µM), for inactives: at the highest dose activity change, negative = inhibition, hits mostly inhibitors. AID 743285, 2014. ADP-Glo detection counter-screen, luciferase luminescence, no enzyme. shares compounds with PI5P4K alpha inh. 1,100 tested, under 10 active; active means well fitted curve in the direction sought with a large enough effect; inconclusive means small, poorly fitted or top-dose-only effect, or another doubt; inactive means no such curve, though single readings can be large or run the other way
* marks the source's active call; other numbers are inactive results; i = inactive; ? = inconclusive; / = no result shown. Unless noted, no stated cut-off is given here; in the data, active means activity change below about -65%; inconclusive means mostly about -30% to -63%; inactive means weaker than that. Unless noted, on the % scale 0 is the no-effect control and ±100 the full control effect.

SMILES | CtBP-E1A blk | PI4K2A block | Six1-Eya2 inh | PI5P4K alpha inh | Akt phos inh | ADP-Glo interf
c1ccc2c(Nc3nc4c(s3)CCCC4)cccc2c1 | -19 | 3 | -18 | -13 | i | /
Cc1c(C(=O)OC2CCCC2)[nH]c2c1C(=O)CC(c1ccco1)C2 (stereo unspecified) | 0 | 0 | -6 | ? | i | /
O=C(COC(=O)Cc1ccsc1)Nc1cccc(F)c1 | 1 | -7 | 10 | -56* | i | -2%
c1cc2c(cc1C1=NNC(=NC3CC3)SC1)OCCO2 | / | ? | 1 | -51* | i | ?
CCOc1ccc(C(Nc2cccnc2)c2cc(Cl)c3cccnc3c2O)cc1 (stereo unspecified) | -68* | -3 | ? | -68* | i | 0%
O=c1cc(-c2ccccc2)nc2nc(-c3ccccc3)[nH]n12 | 4 | -1 | 7 | 1 | i | /
O=C(NCc1ccco1)C1CCC(N2C(=O)c3ccccc3C2=O)CC1 (stereo unspecified) | 8 | -10 | 7 | / | / | /
COc1ccc(C)cc1NC(=O)CSc1nnc(-c2ccco2)n1N | -11 | 10 | 6 | 5 | i | /
CCC(Oc1ccccc1)C(=O)Nc1cccc(OCc2cc(=O)n3cccc(C)c3n2)c1 (stereo unspecified) | / | 1 | / | / | / | /
CSc1nc2c(c(=O)[nH]1)C(c1cccs1)C1=C(CCCC1=O)N2 (stereo unspecified) | -15 | 5 | -16 | -70* | i | 4%
O=C(CC1C(=O)NCCN1CC1CCCCC1)NCc1cc(F)ccc1F (stereo unspecified) | 8 | -22 | 1 | -63* | i | 6%
COc1cccc(CNc2ccc(S(=O)(=O)Nc3nccs3)cc2)c1O | -25 | -2 | -22 | / | i | /
CC(=O)N1CCN(Cc2cc(=O)oc3cc(C)c(C)cc23)CC1 | 5 | 0 | 2 | -4 | i | /
O=C(O)c1ccc(-c2nnn(Cc3cccc(C(F)(F)F)c3)n2)cc1 | / | -1 | 8 | -52* | i | -3%
Cc1cc(Br)ccc1SCC(=O)OCC(=O)NC1CC1 | -5 | 3 | 8 | -1 | i | /
CCOC(=O)c1nnn(-c2ccccc2)c1C | -21 | -4 | -9 | 0 | i | -1%
Cc1cc(NS(=O)(=O)c2ccc(NC(=O)COc3ccc(Br)cc3)cc2)nc(C)n1 | ? | -2 | -2 | -54* | i | -1%
O=[N+]([O-])c1ncccc1OCc1ccc(Cl)c(Cl)c1 | -1 | 5 | -10 | 3 | i | /
C=CCSc1nnc(-c2cc3c(C(F)(F)F)nn(C)c3s2)n1C | -2 | -2 | -10 | -1 | i | /
Cc1cc(NC(=O)CN2CCN(C)CC2)no1 | / | 6 | 0 | -51* | i | 3%
CC(=O)c1ccc(S(=O)(=O)Nc2cccc(-n3cnnn3)c2)cc1 | 4 | -18 | 0 | -67* | i | -7%
O=C1c2ccccc2C(=O)N1N=Cc1ccc2c(c1)OCO2 | -1 | -13 | 2 | 2 | i | /
Cc1cc(N/N=C2/CCCc3ccccc32)nc2ccccc12 | 2 | -9 | 0 | 17 | i | /
NC(=O)c1ccsc1NC(=O)COC(=O)c1cnccn1 | -22 | 4 | -12 | -63* | i | -3%
CCNc1nc(Oc2ccc(C(=O)OC)cc2)nc(N(C)C)n1 | 8 | 5 | 0 | -3 | i | /
SMILES | CtBP-E1A blk | PI4K2A block | Six1-Eya2 inh | PI5P4K alpha inh | Akt phos inh | ADP-Glo interf
O=c1[nH]c(C2CCN(S(=O)(=O)Cc3ccccc3)CC2)nc2c1nnn2Cc1ccccc1Cl | -2 | -3 | -2 | 1 | i | /
CN(C)c1ccc2nc3ccc(=O)cc-3sc2c1 | 0 | -26 | ? | -73* | i | ?
COc1ccc(C2=CC3=C(Br)C(=O)C(C)(OC(=O)c4cccs4)C(=O)C3=CO2)cc1 (stereo unspecified) | -6 | -2 | -10 | -70* | i | 3%
O=C(Nc1ccncc1)Nc1ccc(Cl)cc1 | 1 | -5 | -1 | 0 | i | /
CCn1c(C(=O)OC)cc2c1ccn2-c1ccc(F)cc1 | -27 | -23 | -22 | -50* | i | -2%
Cn1cccc1C(=O)OCc1nc2ccccc2c(=O)[nH]1 | -3 | -23 | -7 | -53* | i | -11%
Cc1ccc(C(=O)Nc2ccc3c(c2)CCC3)o1 | 10 | -6 | -2 | / | / | /
NC(=O)c1ccsc1NC(=O)COC(=O)c1ccccn1 | ? | 13 | ? | -52* | i | -3%
O=C(Cc1csc2ccccc12)NCc1ccccc1F | / | -6 | / | / | / | /
CCn1nnnc1SCC(=O)N1c2ccccc2Sc2ccccc21 | 3 | -7 | 2 | -1 | i | /
COCc1cc(N2CCCCC2)nc(-c2ccccc2)n1 | 16 | -11 | 10 | -74* | i | -4%
O=C1C(Nc2ccccc2)=C(N2CCCCC2)C(=O)c2ccccc21 | 21 | -26 | 15 | 10 | i | /
CCCN(C(=O)c1cc(-c2ccco2)nc2ccccc12)c1c(N)n(Cc2ccccc2)c(=O)[nH]c1=O | 0 | -12 | -10 | -59* | i | -4%
CCCn1c(C)c(C(=O)OCC)c(O)c(-c2ccccc2)c1=O | 9 | 0 | 13 | -2 | i | /
COc1cccc(C2Nc3c(F)cc(Br)cc3C3C=CCC32)c1OC (stereo unspecified) | 8 | 4 | -1 | -3 | i | /
N#C/C(=C\c1ccc(-c2ccc(C(=O)O)cc2)o1)c1nc2ccccc2[nH]1 | ? | -7 | -24 | ? | i | /
O=[N+]([O-])c1cccnc1Oc1ccc(C2SCCS2)cc1 | / | -2 | -19 | 0 | i | /
